From PubChem BioAssay (EPA / NIEHS)
Activity calls are given as the source filed them. Rule for the calls: active = hit-call score of the fitted dose curve at least 0.9, where 1 is the maximum; inactive = score below 0.9.

Columns and labels:
[1] = APR_HepG2_CellCycleArrest_24hr: Apredica 24-hour HepG2 Assay for Cell Cycle Arrest (AID 2282905); conditions: imaging, actives raise or lower the signal;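 note: cell cycle arrest scored as ratio of 2N to 4N nuclear DNA content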
Summary of the method: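 After 24 h exposure at 0.39–200 uM in 0.5% DMSO, fixed cells received Hoechst 33342 staining. Imaging quantified per-nucleus DNA content; gain or loss fitted against DMSO controls.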

[2] = APR_HepG2_NuclearSize_24hr: Apredica 24-hour HepG2 Assay for Nuclear Size (AID 2282907); conditions: high-content imaging, actives raise or lower the signal
Summary of the method: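 Nuclear size from Hoechst 33342-stained, formaldehyde-fixed HepG2 nuclei imaged by high-content microscopy, after 24 h dosing at ten concentrations from 0.39 to 200 uM in 0.5% DMSO; gain or loss relative to DMSO baseline.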

[3] = APR_HepG2_CellLoss_24hr: Apredica 24-hour HepG2 Assay for Cell Loss (AID 2282908); conditions: high-content imaging;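 for AC50: fit in both directions so a hit may be cell loss or gain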
Summary of the method: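 Nuclei stained with Hoechst 33342 after formaldehyde fixation (3.7%) were imaged at 20x to count cells. Exposure lasted 24 hr, at ten concentrations from 0.39 to 200 uM in duplicate, with 0.5% v/v DMSO. Fit bidirectional, relative to DMSO.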

[4] = APR_HepG2_MicrotubuleCSK_24hr: Apredica 24-hour HepG2 Assay for Microtubule CSK Stabilty (AID 2282909); conditions: HepG2 microtubule cytoskeleton imaging, actives raise or lower the signal
Summary of the method: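 Fixed HepG2 cells were stained for alpha-tubulin and imaged after 24 hr exposure to ten concentrations spanning 0.39–200 uM in 0.5% DMSO. Signal change was fitted in both directions relative to DMSO; taxol was the positive control.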

[5] = APR_HepG2_MitoticArrest_24hr: Apredica 24-hour HepG2 Assay for Mitotic Arrest (AID 2282910); conditions: high-content imaging, actives raise or lower the signal
Summary of the method: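 HepG2, 24 hr dosing, 0.39–200 uM, 0.5% DMSO final. Formaldehyde-fixed, Triton-permeabilised, anti-phospho-histone H3 plus Hoechst. ArrayScan imaging at 20x; bidirectional fit vs DMSO baseline.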

[6] = APR_HepG2_MitoMembPot_24hr: Apredica 24-hour HepG2 Assay for Mitochondrial Membrane Potential (AID 2282911); conditions: imaging, actives raise or lower the signal
Summary of the method: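 Human hepatoma HepG2 cultures received ten compound concentrations up to 200 uM for 24 hr. Membrane-potential dye signal, captured by automated fluorescence microscopy, was scored for gain or loss against DMSO controls.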

[7] = APR_HepG2_MitoMass_24hr: Apredica 24-hour HepG2 Assay for Mitochondrial Mass (AID 2282912); conditions: high-content imaging, actives raise or lower the signal
Summary of the method: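 Endpoint is MitoTracker Red CMXRos (250 nM, 30 min, pre-fixation) intensity from 20x high-content imaging, nuclei located by Hoechst. Human HepG2 cells received ten concentrations from 0.39 to 200 uM in 0.5% DMSO for 24 hr, duplicate wells. Bidirectional fit relative to DMSO.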

[8] = APR_HepG2_p53Act_24hr: Apredica 24-hour HepG2 Assay for p53 Activation (AID 2282913); conditions: high-content imaging, actives raise or lower the signal;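 note: p53 protein immunofluorescence averaged per cell in HepG2 with Hoechst nuclei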
Summary of the method: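 Automated fluorescence imaging quantifies p53 immunostaining in HepG2 cells after a 24 hr exposure (0.39–200 uM, duplicate, 0.5% DMSO). Nuclei are located by Hoechst 33342 staining.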

[9] = APR_HepG2_CellCycleArrest_72hr: Apredica 72-hour HepG2 Assay for Cell Cycle Arrest (AID 2282914); conditions: high-content imaging, actives raise or lower the signal
Summary of the method: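 Cell cycle arrest in HepG2 was scored from nuclear DNA content after 72 hr compound treatment (0.39–200 uM). Activity, either gain or loss, was fitted against the DMSO baseline.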

[10] = APR_HepG2_CellLoss_72hr: Apredica 72-hour HepG2 Assay for Cell Loss (AID 2282915); conditions: high-content imaging
Summary of the method: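 HepG2 cells exposed 72 h to compound at 0.39–200 uM (10 concentrations, duplicate) in 0.5% DMSO. Fixed with 3.7% formaldehyde and Hoechst 33342-stained. Imaged at 20x; nuclear count gives cell number, fitted bidirectionally versus DMSO.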

[11] = APR_HepG2_P-H2AX_72hr: Apredica 72-hour HepG2 Assay for H2AX Phosphorylation (AID 2282916); conditions: imaging, actives raise or lower the signal;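 note: phospho-histone H2A.x immunostain intensity per cell marking DNA damage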
Summary of the method: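 Phospho-histone H2A.x immunofluorescence, multiplexed with Hoechst and c-Jun, quantified by high-content imaging. Compounds applied to HepG2 for 72 h across ten concentrations (0.39–200 uM, 0.5% DMSO), in duplicate; DMSO baseline.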

[12] = APR_HepG2_MitoMembPot_72hr: Apredica 72-hour HepG2 Assay for Mitochondrial Membrane Potential (AID 2282917); conditions: imaging, actives raise or lower the signal
Summary of the method: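 HepG2 cells dosed 72 hr with compound at 0.39–200 uM in duplicate, 0.5% v/v DMSO final. Mitochondria stained with 250 nM MitoTracker Red CMXRos for 30 min before formaldehyde fixation, imaged by high-content fluorescence; bidirectional fit versus DMSO.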

[13] = APR_HepG2_MitoticArrest_72hr: Apredica 72-hour HepG2 Assay for Mitotic Arrest (AID 2282918); conditions: high-content imaging, actives raise or lower the signal
Summary of the method: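 Mitotic arrest in HepG2 is scored from phospho-histone H3 staining after 72 hr dosing across 0.39–200 uM, with DMSO at 0.5% v/v. Nuclei are identified by Hoechst 33342 and fluorescence intensity is quantified per cell.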

[14] = APR_HepG2_MicrotubuleCSK_72hr: Apredica 72-hour HepG2 Assay for Microtubule CSK Stabilty (AID 2282919); conditions: HepG2 microtubule cytoskeleton, high-content imaging, actives raise or lower the signal
Summary of the method: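 HepG2, 72 hr cmpd exposure, 0.39–200 uM (10 pts, duplicate), 0.5% DMSO. 3.7% formaldehyde fix, 0.5% Triton perm, anti-alpha-tubulin/Cy5 plus Hoechst. HCS fluorescence intensity; bidirectional fit vs DMSO baseline; taxol as positive control.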

[15] = APR_HepG2_P-H2AX_24hr: Apredica 24-hour HepG2 Assay for H2AX Phosphorylation (AID 2282920); conditions: high-content imaging, actives raise or lower the signal
Summary of the method: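 Signal comes from a FITC-labeled secondary detecting phospho-histone H2A.x in fixed HepG2 cells, quantified by automated imaging at 20x. Dosing ran 24 hr across 0.39–200 uM with 0.5% v/v DMSO.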

[16] = APR_HepG2_StressKinase_24hr: Apredica 24-hour HepG2 Assay for Stress Kinase (AID 2282922); conditions: HepG2 stress kinase (phospho-c-Jun) imaging, actives raise or lower the signal
Summary of the method: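 Read-out: phospho-c-Jun immunofluorescence (Cy3 secondary) quantified by high-content imaging at 20x, nuclei defined by Hoechst 33342. Human HepG2 liver cells dosed 24 hr, 0.39–200 uM, DMSO 0.5% v/v; gain or loss of signal fitted relative to DMSO.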

[17] = APR_HepG2_NuclearSize_72hr: Apredica 72-hour HepG2 Assay for Nuclear Size (AID 2282925); conditions: high-content imaging, actives raise or lower the signal
Summary of the method: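 Read-out: nuclear diameter from Hoechst 33342 images (ArrayScan, 20x, six fields/well), via cell-cycle image analysis. HepG2 were dosed 0.39–200 uM for 72 hr in 0.5% DMSO. Bidirectional fit relative to DMSO.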

[18] = APR_HepG2_MitoMass_72hr: Apredica 72-hour HepG2 Assay for Mitochondrial Mass (AID 2282924); conditions: high-content imaging, actives raise or lower the signal;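 note: MitoTracker Red CMXRos stain intensity per cell imaged as mitochondrial mass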
Summary of the method: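 Read-out: MitoTracker Red fluorescence intensity from automated imaging (20x, six fields per well) in human HepG2 liver cells. Dosing ran 72 hr, 0.39–200 uM, 0.5% DMSO; bidirectional curve fitting versus DMSO baseline.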

[19] = APR_HepG2_StressKinase_72hr: Apredica 72-hour HepG2 Assay for Stress Kinase (AID 2282921); conditions: HepG2 stress kinase (phospho-c-Jun) imaging, actives raise or lower the signal
Summary of the method: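 Stress kinase signal is phospho-c-Jun immunofluorescence (1:500 primary, Cy3 secondary) in fixed, permeabilized human HepG2 cells imaged at 20x. Exposure lasted 72 hr over ten concentrations from 0.39 to 200 uM, 0.5% DMSO, in duplicate. Bidirectional fit versus DMSO.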

[20] = APR_HepG2_p53Act_72hr: Apredica 72-hour HepG2 Assay for p53 Activation (AID 2282923); conditions: high-content imaging, actives raise or lower the signal;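 note: average cellular p53 protein immunofluorescence intensity in HepG2 cells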
Summary of the method: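 After 72 h with compound (ten points, 0.39 to 200 uM, final DMSO 0.5% v/v), fixed HepG2 cells were labelled with sheep anti-p53 and Hoechst 33342 and imaged; gain or loss versus DMSO scored.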

Measured: AC50

O=C(Oc1ccc(Br)cc1)N1CCN2CCC1CC2
active: [9] 96.3 µM | [10] 80.8 µM | [11] 101 µM | [13] 106 µM
not listed: [18] | [19] | [20]
inactive: all other assays above

Nc1ccc([N+](=O)[O-])cc1
not listed: [19] | [20]
inactive: all other assays above

Cc1ccc(N)c(N)c1
not listed: [2] | [18]
inactive: all other assays above

O=Cc1ccco1
not listed: [2]
inactive: all other assays above

ClC1=C(Cl)[C@]2(Cl)[C@H]3[C@H]([C@@H]4C=C[C@H]3C4)[C@@]1(Cl)C2(Cl)Cl
active: [2] 53.8 µM | [3] 46.5 µM | [5] 25.4 µM | [7] 48.1 µM | [8] 49.7 µM | [9] 16.2 µM | [10] 36.7 µM | [11] 42.6 µM | [13] 32.9 µM | [15] 50.7 µM
inactive: [1] | [4] | [6] | [12] | [14] | [16] | [17]

CCCCC(CC)COC(=O)c1ccc(C(=O)OCC(CC)CCCC)c(C(=O)OCC(CC)CCCC)c1 (stereo unspecified)
not listed: [2]
inactive: all other assays above

OCCOCCO
not listed: [8] | [19] | [20]
inactive: all other assays above

Cc1cc(N=Nc2ccccc2C)ccc1N
active: [1] 100 µM | [3] 70 µM | [5] 87.6 µM | [6] 101 µM | [7] 121 µM | [9] 21.5 µM | [10] 43.1 µM | [15] 100 µM | [16] 100 µM | [20] 2.34 µM | [17] 56.3 µM
inactive: [4] | [8] | [11] | [12] | [13] | [14] | [19]

[As]#[In]
not listed: [2] | [20]
inactive: all other assays above

CC(C)(C)OOC(C)(C)CCC(C)(C)OOC(C)(C)C
active: [7] 56.5 µM | [9] 55.1 µM | [10] 56.1 µM | [12] 52.8 µM | [13] 54.8 µM
not listed: [18] | [19] | [20]
inactive: all other assays above

CC(C)(O)c1cnn2c(-c3ccc(F)c(-c4c(F)cccc4C#N)c3)cnc2n1
active: [3] 23.4 µM | [4] 89.9 µM | [5] 42.1 µM | [6] 33.1 µM | [7] 81.4 µM | [10] 23.9 µM | [11] 30.1 µM | [12] 83.9 µM | [13] 25.9 µM | [14] 78.8 µM | [15] 31.4 µM | [16] 51.5 µM
inactive: [1] | [8] | [9] | [19] | [20] | [17]

CC(C)COC(=O)c1ccccc1C(=O)OCC(C)C
inactive: [2] | [4] | [5] | [11] | [14] | [16] | [17]
active: [1] 85.7 µM | [3] 87 µM | [6] 53.7 µM | [7] 108 µM | [9] 76.2 µM | [10] 63.2 µM | [12] 80 µM | [13] 67 µM | [15] 77.3 µM | [18] 84.7 µM

c1ccc(NNc2ccccc2)cc1
active: [8] 110 µM | [9] 104 µM | [10] 97.9 µM | [11] 100 µM | [13] 100 µM | [20] 98.9 µM
not listed: [2] | [18]
inactive: all other assays above
